Compound activity (PubChem BioAssay)
This excerpt belongs to a sample that is enriched for hits.
NPSR antag = blocks cAMP signaling of the human neuropeptide S receptor | CHO-NPSR cells, cAMP TR-FRET, antagonist mode | 220,000 tested, 1% active | Potency, µM (highest dose often 38.3 µM), for the others: at the highest dose activity change, negative = inhibition, actives largely listed as inhibitors | Q6W5P4 | AID 1461; further: potency means the concentration at half of the fitted maximal effect; on the % scale 0 is the no-effect control and ±100 the full control effect; nearly all actives have a fitted effect of over 50% in size
TSHR antag = human thyrotropin receptor antagonism. TSHR-expressing cells, TSH-stimulated cAMP HTRF, 2 h; stronger effect = lower value. activity change, negative = inhibition, % at 11.5 µM. P16473. 330,000 tested, 0.2% active;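 active means activity change below a set negative limit, meaning inhibition stronger than a set level, cut at about -70% in these data; inconclusive means activity change between two set negative limits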; further: on the % scale 0 is the no-effect control and ±100 the full control effect
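TSHR-expressing cells, 200/well, pre-treated with compound, then stimulated with EC80 TSH (4nM final) for 2 hours at 37 deg C. cAMP measured by competitive HTRF: anti-cAMP cryptate antibody in lysis buffer plus cAMP-d2, read after 30 minutes at room temperature.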
PTHR1 ag = activates the human parathyroid hormone receptor PTHR1. HEK293 GP2 PTHR1 cells, GloSensor cAMP luminescence, 1 h. Potency, µM (series often up to 115 µM), for the others: top-dose activation, usual class: activators. 410,000 tested, 0.075% active; further: potency means the concentration at half of the fitted maximal effect; nearly all actives have a fitted effect of over 55% in size
Target sequence (Q03431 whole entry, looked up): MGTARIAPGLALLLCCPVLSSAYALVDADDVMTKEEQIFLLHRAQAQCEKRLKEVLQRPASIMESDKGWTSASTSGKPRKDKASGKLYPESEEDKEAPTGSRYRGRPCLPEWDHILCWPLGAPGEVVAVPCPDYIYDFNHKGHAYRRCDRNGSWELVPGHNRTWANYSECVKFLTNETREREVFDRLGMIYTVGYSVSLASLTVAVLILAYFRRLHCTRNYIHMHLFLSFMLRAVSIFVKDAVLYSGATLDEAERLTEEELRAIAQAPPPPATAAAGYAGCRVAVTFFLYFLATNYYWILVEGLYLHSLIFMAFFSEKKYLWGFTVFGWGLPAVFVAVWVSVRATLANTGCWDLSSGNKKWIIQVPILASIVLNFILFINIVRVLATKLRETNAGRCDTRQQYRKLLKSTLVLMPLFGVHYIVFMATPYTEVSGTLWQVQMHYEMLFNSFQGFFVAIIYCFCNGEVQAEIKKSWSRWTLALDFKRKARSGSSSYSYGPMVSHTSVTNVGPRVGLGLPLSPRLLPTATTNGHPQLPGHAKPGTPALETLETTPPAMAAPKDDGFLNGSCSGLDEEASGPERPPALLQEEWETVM
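HEK-293-derived GP2 cells expressing PTHR1 and a GloSensor cAMP reporter, 3,000/well, plated overnight, given luciferin plus IBMX (each 0.5 mM as added) for 1 h at 37 °C, then compound for 1 h at 37 °C. Luminescence was read after 15 min at room temperature.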
HEK293 tox = cytotoxic in the GLP-1 receptor inverse agonist counter-screen; HEK293 cAMP-luciferase reporter cells, luminescence, 24 h; Potency, µM (top dose mostly 38.3 µM), inactives show at the top dose activity change, negative = inhibition, usual class: inhibitors; 410,000 tested, 0.13% active;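 further: loss of luciferase light is scored as toxicity; potency means the concentration at half of the fitted maximal effect; on the % scale 0 is the no-effect control and ±100 the full control effect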
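To flag toxic compounds, the library was rerun on cells for 24 hr at 37 deg C and 5% CO2. Viability-linked luminescence was captured 12 min after adding luciferase detection reagent.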
RXFP1 agonist = RXFP1 (human) receptor agonism | Q9HBX9 | HEK293T-RXFP1 cAMP TR-FRET, 30 min; response scale: percent of porcine relaxin response, buffer zero | Potency, µM (titrated, usually from 57.5 µM), for inactives: at the highest dose activation, most hits filed as activators | 370,000 tested, 0.3% active; further: potency means the concentration at half of the fitted maximal effect; on the % scale 0 is the no-effect control and ±100 the full control effect; nearly all actives have a fitted effect of over 60% in size
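Agonist response is measured as cAMP accumulation in an RXFP1-transfected HEK293T line under PDE4 inhibition. Values are scaled between buffer-only and 29 nM porcine relaxin, and EC50s come from standard Hill equation fits.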
RXFP1 antag = antagonists of human relaxin receptor RXFP1; HEK293-RXFP1, relaxin-stimulated cAMP HTRF, 30 min; stronger effect = lower value; Q9HBX9; activity change, negative = inhibition, % at 57.5 µM; 350,000 tested, 0.59% active; AID 1259400;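 active means activity change of -60% or lower, but not beyond a set lower limit; inconclusive means change between -60% and -40%, or beyond the set limit; inactive means change above -40%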; further: on the % scale 0 is the no-effect control and ±100 the full control effect
Starred values were filed as active, the others as inactive; ! = not active in a repeat; [ ] = another dose, or the depositor's remark. Unless noted, the call rests on the fitted dose curve; in most records, active means well fitted curve in the direction sought with a large enough effect; inconclusive means small, poorly fitted or top-dose-only effect, or another doubt; inactive means no such curve, though single readings can be large; an effect the other way counts as inactive or inconclusive.

What do the screens show for `COc1ccc(NC(=S)NCc2ccccc2)c(OC)c1`?
TSHR antag: 4; PTHR1 ag: inactive; HEK293 tox: -10%; RXFP1 agonist: 0%; RXFP1 antag: -73*

How did FC(F)(F)c1cnc2c(-c3ccccc3)n[nH]c2c1 do in these assays?
NPSR antag: -4%; TSHR antag: -11; PTHR1 ag: -19%; HEK293 tox: 3%; RXFP1 agonist: 4%; RXFP1 antag: -18

What do the screens show for `COc1ccc(NC(=S)N=Nc2c(O)[nH]c3ccccc23)cc1`?
NPSR antag: -48%; TSHR antag: -8; PTHR1 ag: -23%; HEK293 tox: 3.2µM*; RXFP1 agonist: 3%; RXFP1 antag: 10

What do the screens show for `CC1(C(=O)Nc2ccc3c(c2)OCCO3)CCC(=O)N1C1CC1` (stereo not drawn)?
PTHR1 ag: -6%; HEK293 tox: -1%

What do the screens show for `O=C1N=c2ccccc2=C1c1[nH]c(=S)[nH]c1O`?
NPSR antag: -12%; TSHR antag: -8; PTHR1 ag: -7%; HEK293 tox: 1%; RXFP1 agonist: -1%; RXFP1 antag: -13

Results for CCC(C)S(=O)(=O)c1oc(-c2cccs2)nc1S(=O)(=O)c1ccccc1 (stereo not drawn) ?
PTHR1 ag: -41%; HEK293 tox: inconclusive; RXFP1 agonist: 1%; RXFP1 antag: -79*

How did O=C(O)CCCNc1cc(N2CCC3(CC2)OCCO3)c2noc3c2c1C(=O)c1ccccc1-3 do in these assays?
NPSR antag: 10µM*; TSHR antag: -31; RXFP1 agonist: -5%

What do the screens show for `O=C(N/N=C/c1ccccn1)C1CC1`?
NPSR antag: -2%[46.1 µM]; TSHR antag: 0; PTHR1 ag: inactive; HEK293 tox: -11%; RXFP1 agonist: 3%; RXFP1 antag: -10

How did CC(C)c1ccccc1NC(=S)NC(=O)C1CCCCC1 do in these assays?
PTHR1 ag: -77%; HEK293 tox: inconclusive; RXFP1 antag: -65*

Results for CN(C)c1ccc(C=Nc2ccc(N(C)C)cc2)cc1 ?
NPSR antag: inconclusive; TSHR antag: -39; PTHR1 ag: -13%; HEK293 tox: -28%; RXFP1 agonist: -7%; RXFP1 antag: inconclusive

How did CN(C)/C=C1\C(=O)ON=C1c1ccccc1 do in these assays?
NPSR antag: 3%; TSHR antag: 1; PTHR1 ag: inactive; HEK293 tox: 0%; RXFP1 agonist: -1%; RXFP1 antag: -20

How did Cc1cc(OCc2cc(C(=O)N(C)C(C)c3ccccn3)no2)cc(C)c1Cl (stereo not drawn) do in these assays?
TSHR antag: -98*; PTHR1 ag: -22%; HEK293 tox: -4%; RXFP1 agonist: 1%; RXFP1 antag: -31

What do the screens show for `COc1ccc(C(CCN(Cc2ccc(OC)c(OC)c2)C(C)=O)c2ccccc2)cc1` (stereo not drawn)?
NPSR antag: -20%[46.1 µM]; TSHR antag: -5; PTHR1 ag: -57%; HEK293 tox: -7%; RXFP1 agonist: 1%; RXFP1 antag: -5

How did CCCCCOc1ccc(CSCCNC(=S)Nc2ccccc2)cc1 do in these assays?
NPSR antag: -45%; TSHR antag: -25; PTHR1 ag: -21%; HEK293 tox: -7%[1.53 µM]; RXFP1 agonist: 0%; RXFP1 antag: -4

How did COCCNC(=O)/C(C#N)=C/c1c(N2CCCCCC2)nc2c(C)cccn2c1=O do in these assays?
TSHR antag: -4; PTHR1 ag: -9%; HEK293 tox: 10%; RXFP1 agonist: 27%; RXFP1 antag: 1

How did Cc1cccc(Nc2nc(-c3ccc(O)cc3O)cs2)n1 do in these assays?
TSHR antag: 39; PTHR1 ag: -26%; HEK293 tox: 30%; RXFP1 agonist: 1%; RXFP1 antag: -79*

Results for CCOc1cc2[nH]c(=S)n(Cc3ccc(C(=O)NCCCOC)cc3)c(=O)c2cc1OCC ?
TSHR antag: 12; PTHR1 ag: inactive; HEK293 tox: 9%; RXFP1 agonist: inconclusive; RXFP1 antag: -4

Results for COc1cc(CNC(=O)C2CC(O)CN2C(=O)Nc2ccccc2)cc(OC)c1OC (stereo not drawn) ?
PTHR1 ag: -18%; HEK293 tox: 5%; RXFP1 antag: -2

Results for CCN1/C(=C/c2ccc3ccccc3[n+]2CCCS(=O)(=O)[O-])C=Cc2cc(C)ccc21 ?
TSHR antag: 10; PTHR1 ag: 1%; HEK293 tox: inconclusive; RXFP1 agonist: 13%; RXFP1 antag: 21

Results for O=c1c2ccccc2sc2c(CO)ccc(NCCN3CCCCC3)c12 ?
PTHR1 ag: inactive; HEK293 tox: 7.9µM*; RXFP1 antag: -10

How did COc1cc(-c2cc(OC)c3c(C)oc(C)c3c(=O)c2)ccc1OC(=O)c1ccccc1C do in these assays?
PTHR1 ag: -9%; HEK293 tox: -2%; RXFP1 agonist: -3%; RXFP1 antag: -65*

Results for Cc1ccc(CN2C(=O)C(=O)c3cc(Br)cc(C)c32)cc1 ?
PTHR1 ag: -4%; HEK293 tox: inconclusive; RXFP1 agonist: 1%; RXFP1 antag: -62*

How did CNC(=S)N=Nc1c(O)[nH]c2ccccc12 do in these assays?
NPSR antag: -37%; TSHR antag: 2; PTHR1 ag: inactive; HEK293 tox: 11µM*; RXFP1 agonist: 0%

How did Cc1ccc(-c2csc(NC(=S)NC(=O)/C=C/c3ccco3)n2)cc1 do in these assays?
NPSR antag: 10µM*; TSHR antag: -38; PTHR1 ag: -4%[57.5 µM]; HEK293 tox: inconclusive; RXFP1 agonist: 0%; RXFP1 antag: -16

How did O=C(Nc1ccc(Br)c2ccccc12)c1ccc2ccccc2c1O do in these assays?
NPSR antag: inconclusive; TSHR antag: inconclusive; PTHR1 ag: -15%; HEK293 tox: -6%; RXFP1 agonist: inconclusive; RXFP1 antag: 1

Results for Cc1ccc(Nc2nccc(N(C)c3ccc4c(C)n(C)nc4c3)n2)cc1S(N)(=O)=O ?
RXFP1 antag: -39

Results for CSC(=Nc1ccccc1)N=C(SCc1ccccc1)N(C)C ?
PTHR1 ag: -6%; HEK293 tox: 5.6µM*; RXFP1 antag: -100*

What do the screens show for `O=C1CCSC2(C(=O)N(Cc3ccc(F)cc3)c3ccccc32)N1c1ccc(Cl)cc1` (stereo not drawn)?
PTHR1 ag: -25%; HEK293 tox: -12%; RXFP1 agonist: 0%; RXFP1 antag: -79*

What do the screens show for `COc1ccccc1NC(=O)c1sc2nc3n(c(=O)c2c1C)CCC3`?
TSHR antag: -9; PTHR1 ag: -3%; HEK293 tox: -11%; RXFP1 agonist: 8.9µM*; RXFP1 antag: 16
